In the library only some 3.2% were active in any assay of this set; here they are far more common.
Bim-Mcl-1 = inhibitors of Bim-Mcl-1 interaction, human; actives 0.1% (n = 190,000); Bead-based flow cytometry, Bim peptide-Mcl-1 binding; inhibition, % at 10 µM; Q07820; in the data active = inhibition above about 40%;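 also: 0% = no compound tracer wells and 100% = peptide blocker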
Mcl1-Noxa inh = disrupts binding of human Mcl-1 to Noxa peptide | TR-FRET Mcl-1/Noxa peptide binding, 2 h | actives 1.5% (n = 220,000) | Q07820 | inhibition, % at 21.7 µM;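 active = compounds that cut the protein-peptide binding signal by more than 50% relative to plate controls in a single-dose test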;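 also: His-tagged Mcl-1 with rhodamine Noxa BH3 peptide and terbium anti-His antibody; 0% = Mcl-1 plus Noxa peptide wells and 100% = peptide-only wells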
NCF1 inh = inhibitors of human p47phox binding; P14598; p47phox/p22phox peptide binding, fluorescence polarization, 2 h; inhibition, % at 24.7 µM; actives 0.53% (n = 220,000); AID 1274;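 active = inhibition above about 30%, limit read from the data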;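 also: 0% = p47phox with labelled peptide and 100% = labelled peptide alone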
Target sequence (P14598 whole entry, looked up): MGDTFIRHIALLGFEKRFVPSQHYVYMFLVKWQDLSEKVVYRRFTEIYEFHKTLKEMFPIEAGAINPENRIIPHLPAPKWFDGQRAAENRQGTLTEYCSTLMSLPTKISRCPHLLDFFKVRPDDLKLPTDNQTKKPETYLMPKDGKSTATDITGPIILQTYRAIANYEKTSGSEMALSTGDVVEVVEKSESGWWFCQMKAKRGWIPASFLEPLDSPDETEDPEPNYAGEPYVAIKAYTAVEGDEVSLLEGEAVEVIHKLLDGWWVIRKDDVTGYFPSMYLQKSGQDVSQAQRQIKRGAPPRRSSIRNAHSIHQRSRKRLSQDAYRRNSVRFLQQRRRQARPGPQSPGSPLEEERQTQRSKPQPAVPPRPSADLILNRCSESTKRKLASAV
Mcl1 Bid PPI = Mcl-1/Bid interaction inhibition | TR-FRET Mcl-1/Bid-Dy647 peptide binding, 1536-well | AID 1021 | inhibition, % at 21.7 µM | actives 0.97% (n = 220,000) | Q07820;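 active = compounds that cut the binding signal by more than half at the single screening dose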;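 also: His-tagged Mcl-1 with europium anti-His antibody binding Bid BH3 peptide; 0% = Mcl-1 plus peptide wells and 100% = peptide-only wells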
14-3-3 Bad inh = disrupts binding of bovine 14-3-3 zeta to phospho-Bad peptide. P63103. TR-FRET 14-3-3zeta/Dy647-pBad peptide displacement, 1 h. inhibition, % at 21.7 µM. actives 0.71% (n = 220,000). AID 781;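 active = inhibition above about 70%, limit read from the data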;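 also: 0% = full 14-3-3 plus peptide FRET controls and 100% = background without 14-3-3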
Target sequence (P63103 whole entry, looked up): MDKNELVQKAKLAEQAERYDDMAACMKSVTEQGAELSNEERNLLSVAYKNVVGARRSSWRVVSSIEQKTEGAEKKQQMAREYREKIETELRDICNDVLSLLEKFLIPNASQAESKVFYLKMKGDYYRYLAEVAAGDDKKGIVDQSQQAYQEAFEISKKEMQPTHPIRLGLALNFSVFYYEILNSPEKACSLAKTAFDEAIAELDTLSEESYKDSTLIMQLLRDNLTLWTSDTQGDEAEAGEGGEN
* = called active by the depositor; / = no result shown.

SMILES	Bim-Mcl-1	Mcl1-Noxa inh	NCF1 inh	Mcl1 Bid PPI	14-3-3 Bad inh
Cc1cccc(N2C(=O)NC(=O)/C(=C/c3ccc([N+](=O)[O-])o3)C2=O)c1	-2.0	71.9*	-137.0	28.1	39.4
Cc1cc(N2CCCC2)ccc1C=C(C#N)C#N	2.0	-15.4	-223.8	-6.0	-4.8
CCCNC(=O)c1c(N)n(Cc2ccc3c(c2)OCO3)c2nc3ccccc3nc12	1.0	56.3*	-13.9	-22.5	-8.4
O=C1NC(=O)N(c2ccc(Cl)cc2)C(=O)/C1=C\c1ccc(Sc2nc3ccccc3[nH]2)o1	4.0	68.5*	-225.1	-2.3	19.0
COc1ccccc1NC1(C#N)CCCCC1	0.0	0.9	-9.0	-70.2	-3.5
C[C@]12CCC(=O)C(O)=C1CC[C@@H]1[C@@H]2CC[C@]2(C)C(=O)CC[C@@H]12	-4.0	2.3	1.7	-9.9	-6.7
OCCOCC#CCN1CCOCC1	0.0	-5.9	-6.0	-14.8	-6.8
CC1(C)CN=C(NCc2ccccc2Cl)S1	0.0	-3.6	-3.1	1.2	-5.9
Cc1ccc(N2C(=O)/C(=C/c3ccc(CN(CCC#N)S(C)(=O)=O)o3)C(=O)NC2=S)cc1C	1.0	65.9*	-36.7	4.5	9.8
c1ccc(-c2[nH]c[n+](CC3CO3)c2-c2ccccc2)cc1 (stereo not given)	-29.0	0.3	30.6*	29.0	-16.1
O=P(OCC(F)(F)C(F)F)(N1CCCCC1)N1CCCCC1	1.0	-4.8	29.6	-11.5	-7.1
Cc1cc(OCC(=O)O)c2c3c(c(=O)oc2c1)CCCC3	-2.0	29.8	-4.2	11.6	23.1
c1cncc(C2CCCCN2)c1 (stereo not given)	/	14.3	-2.9	61.2*	1.5
COc1ccc2c(c1)c(C(=O)O)c(C)n2CC(C)C	0.0	16.9	-20.5	-24.5	-8.4
Cn1c(O)c(/C=C2/C=CC=N2)c(=O)[nH]c1=O	/	18.4	-13.8	-15.5	-1.0
OC1(CN2CCOCC2)C2CC3CC(C2)CC1C3 (stereo not given)	-4.0	25.4	-0.1	-29.9	32.9
CCN1C(=O)/C(=C\c2ccc([N+](=O)[O-])s2)C(=O)NC1=S	2.0	93.7*	-12.3	31.9	94.3*
O=C1NC(=O)N(Cc2ccc(F)cc2)C(=O)/C1=C\c1ccoc1	/	0.9	-35.3	-39.5	2.5
C=CCN1C(=O)/C(=C/c2ccc3c(c2)CCCN3CCC)C(=O)NC1=S	-6.0	47.1	42.9*	37.2	7.7
CC(C)CNC(=O)c1c(N)n(Cc2ccco2)c2nc3ccccc3nc12	1.0	87.1*	-24.6	32.8	-3.5
Cc1cc(N2CCCCC2)ccc1C=C1C(=O)N(C)C(=S)N(C)C1=O	-4.0	68.4*	9.1	-12.1	-11.4
Nc1c(C(=O)NCC2CCCO2)c2nc3ccccc3nc2n1Cc1ccco1 (stereo not given)	/	55.4*	-26.5	-14.7	-2.3
CNC(=O)OCc1n(C)cc[n+]1C	-4.0	-18.1	-5.8	87.1*	12.8
COc1cc(/C=C2\C(=O)NC(=O)N(c3ccccc3)C2=O)c([N+](=O)[O-])cc1OC	15.0	20.4	1.9	-77.1	-2.6
COc1ccc(OC)c(N2C(=O)NC(=O)/C(=C/c3ccc([N+](=O)[O-])s3)C2=O)c1	1.0	68.8*	-81.7	-15.0	6.3
SMILES	Bim-Mcl-1	Mcl1-Noxa inh	NCF1 inh	Mcl1 Bid PPI	14-3-3 Bad inh
CN1CCN(c2ccc(/C=C3\C(=O)NC(=S)N(c4cccc(Br)c4)C3=O)o2)CC1	-4.0	13.7	-175.5	-21.8	-7.8
CC(C(=O)c1c[nH]c2ccccc12)N1CCN(C(=O)c2ccco2)CC1 (stereo not given)	/	5.7	-12.7	-30.6	-19.1
O=C(c1ccc(N2CC3CC(C2)c2cccc(=O)n2C3)c([N+](=O)[O-])c1)N1CCCC1 (stereo not given)	-2.0	3.2	-3.4	-16.7	-8.7
CCN1C(=O)/C(=C/c2ccc3c(c2)CCN3CCCCl)C(=O)NC1=S	-2.0	80.9*	3.2	-73.2	-28.0
CC(Cc1ccccc1)NCC(=O)Nc1cc(N(C)C)nc2ccccc12 (stereo not given)	/	28.9	-17.7	72.2*	14.6
O=C1CCCC2=C1C(c1cccnc1)Nc1ccccc1N2 (stereo not given)	-3.0	-8.3	-2.5	-22.6	-5.4
CNC(C(=O)c1ccccc1)C(OC)c1ccc(C)cc1 (stereo not given)	-4.0	18.3	-6.0	4.4	6.6
CCCCCCn1c(O)c(C=NCCN2CCOCC2)c(=O)[nH]c1=O	-1.0	25.2	0.9	99.4*	5.6
OCC1(CO)COC(c2cccnc2)N1 (stereo not given)	0.0	3.3	-5.4	-6.9	-5.5
CN(C)c1ccc(/C=C2\C(=O)NC(=O)N(Cc3ccc(F)cc3)C2=O)cc1	/	22.8	96.6*	-39.8	8.3
Cc1cccc(N2C(=O)/C(=C/c3ccc(CN(CCC#N)S(C)(=O)=O)o3)C(=O)NC2=S)c1	2.0	52.6*	-28.5	4.5	54.4
COCCCNC(=O)c1c(N)n(Cc2ccco2)c2nc3ccccc3nc12	/	55.3*	-21.0	-80.5	2.7
O=c1[nH]c(=O)n(CCc2ccccc2)c(O)c1C=NCc1ccc2c(c1)OCO2	-1.0	-103.4	4.8	67.3*	52.0
O=P(O)(O)C#Cc1ccccc1	-4.0	12.2	-4.3	96.4*	31.2
C=CCn1c(O)c(C(C)=Nc2ccc(C(=O)O)cc2)c(=O)[nH]c1=O	/	15.0	-10.2	-13.8	-0.2
N#CC(C#N)=NNc1ccc(S(N)(=O)=O)cc1	/	87.9*	-18.7	-149.6	6.8
CC1Oc2cc3c(-c4c(O)cc(O)c5c(O)c6c(cc45)OC(C)C(C)C6=O)c(O)cc(O)c3c(O)c2C(=O)C1C (stereo not given)	/	103.1*	-12.4	41.6	25.0
O=C(N/N=C/c1c(O)n(Cc2ccc(F)cc2)c(=O)[nH]c1=O)c1ccccc1	/	-85.2	-16.7	-52.0	-7.6
c1cncc(C2Nc3cccc4cccc(c34)N2)c1	/	79.1*	2.2	-97.2	-3.7
Cc1ccc(-c2nc(N(C)C3CCN(C)CC3)c3ccccc3n2)cc1	-2.0	62.9*	-29.8	7.1	-8.4
CCCCOc1ccc(CC2C(=O)N(C)C(=O)N(C)C2=O)cc1	-2.0	26.0	-6.6	72.5*	29.4
CC(C)(C)N1C(=O)NC(=O)/C(=C\c2ccc3c(c2)CCN3CCCCl)C1=O	/	23.8	25.6	-53.9	1.3
COc1ccc(OC)c(CN2CCCC(C(=O)c3sccc3C)C2)c1 (stereo not given)	/	-2.6	-7.9	-19.6	-9.0
O=C1NC(=O)C(=Cc2ccc(Sc3ccccc3)o2)C(=O)N1	/	16.5	-0.6	-82.6	2.1
O=C(COC(=O)Cc1ccccc1)Nc1ccc(SC(F)F)cc1	-13.0	-8.4	-8.3	-4.0	0.5
O=C(Nc1ccc(F)cc1)OC1CN2CCC1CC2 (stereo not given)	/	3.7	-5.9	-0.8	-0.3
C/C(=N\N1CCCCC1c1cccnc1)c1c(O)n(C2CCCCC2)c(=S)[nH]c1=O (stereo not given)	20.0	-15.4	-180.5	-29.4	3.6
COP(=O)(CC(=O)O)c1ccccc1 (stereo not given)	95.0*	-0.1	-9.6	-14.7	-11.1
CNC(=O)OCCc1nccn1C	-2.0	-13.5	-15.8	-35.0	-14.9
Cc1cc(C)c(C(=O)CN2CCOCC2)c(C)c1	0.0	2.9	-14.6	10.8	45.2
